Results filed as inconclusive are left out. Entries that show only a call come without a potency. The source made the active and inactive calls. Unless noted, the call rests on the fitted dose curve.
Assays:
[1] = Nuclear factor erythroid 2-related factor 2/antioxidant responsive element (Nrf2/ARE) small molecule agonists: qHTS cell viability counter screen in human keratinocytes (AID 1919968; active means well fitted curve in the direction sought with a large enough effect in the repeat runs; an effect the other way counts as inactive or inconclusive; further: nearly all actives have a fitted effect of over 55% in size)
Summary of the method: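 After a 5 h attachment period, ARE-reporter keratinocytes were dosed with compounds in DMSO and then cultured 23 h at 37 C. Cell viability came from CellTiter-Fluor signal read after a further 1 h.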

[2] = Nuclear factor erythroid 2-related factor 2/antioxidant responsive element (Nrf2/ARE) small molecule agonists: luciferase reporter gene qHTS assay in human keratinocytes (AID 1919969); further: nearly all actives have a fitted effect of over 35% in size; further: potency means the concentration at half of the fitted maximal effect
[3] = target: Gonadotropin-releasing hormone receptor (Homo sapiens) (UniProt P30968); experiment: Human gonadotropin-releasing hormone receptor (GnRHR) small molecule agonists, calcium flux assay in GnRHR-HEK293 cells (AID 1920063); further: nearly all actives have a fitted effect of over 35% in size
Summary of the method: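 We seeded human GnRHR-expressing HEK293 cells for 18 hours, loaded them with calcium dye for an hour at 37 C, added test compounds, and recorded fluorescence intensity kinetically for three minutes.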

[4] = target: KiSS-1 receptor (Homo sapiens) (UniProt Q969F8); experiment: Human kisspeptin (KISS1R) small molecule agonists, calcium flux assay in KISS1R-HEK293 cells (AID 1920064; active means well fitted curve in the direction sought with a large enough effect in the repeat runs; an effect the other way counts as inactive or inconclusive)
Summary of the method: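 Kinetic calcium assay, 1 s sampling over 3 min at Ex/Em 480/540, in HEK293 cells engineered with human KISS1R; compounds delivered in DMSO after 1 h dye loading.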

[5] = G protein-coupled receptor (GPCR) small molecule agonists, calcium flux assay: HEK293 wild type cell line counter screen (AID 1920065)
Summary of the method: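 Calcium-sensitive dye, loaded 1 h at 37 C into cells cultured 18 h, reports compound-evoked calcium release as fluorescence (Ex/Em 480/540), measured over 3 min. Agonist mode; 15-point titrations, triplicate.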

[6] = p53 small molecule agonists, cell-based qHTS assay with human liver microsomes (AID 1963577);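 further: p53 response element beta-lactamase reporter cells with liver microsomes plus NADPH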
Summary of the method: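 HLM-supplemented p53RE-bla reporter assay: 16 h compound exposure at 37 C, microsomes and NADPH each 0.5 mg/mL final, read by fluorescence intensity.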

[7] = p53 small molecule agonists, cell-based qHTS assay with rat liver microsomes (AID 1963578)
Summary of the method: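 Quantitative HTS of the Tox21 10K library: p53RE-bla cells, rat liver microsomes plus NADPH at 0.5 mg/mL final each, 16 h at 37 C, beta-lactamase fluorescence detection.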

[8] = p53 small molecule agonists, cell-based qHTS assay with human liver microsomes: qHTS cell viability counter screen (AID 1963579); further: nearly all actives have a fitted effect of over 45% in size
Summary of the method: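 Viability of p53RE-bla cells is measured as CellTiter-Glo luminescence following a 16 h, 37 C incubation with compound, liver microsomes from human donors and NADPH.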

[9] = p53 small molecule agonists, cell-based qHTS assay with rat liver microsomes: qHTS cell viability counter screen (AID 1963580); further: nearly all actives have a fitted effect of over 45% in size
Summary of the method: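 Intracellular ATP, by CellTiter-Glo luminescence, defines viability. HCT-116 p53RE-bla cells, 4,000 per well, were compound-treated in the presence of rat liver microsomes and NADPH for 16 h at 37 C.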

[10] = p53 small molecule agonists, cell-based qHTS assay: qHTS cell viability counter screen (AID 1963581); further: nearly all actives have a fitted effect of over 45% in size
Summary of the method: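 Following 5 h attachment, HCT-116 p53RE-bla cells took up compound for 16 h at 37 C; the reporter was read with B/G FRET substrate (2 h RT), and viability then via CellTiter-Glo ATP luminescence.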

[11] = p53 small molecule agonists, cell-based qHTS assay (AID 1963582; active means well fitted activation curve with a large enough effect in the signal ratio in the repeat runs, not every such curve was filed as active; the % refers to the signal ratio)
Summary of the method: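 In this cell-based concentration-response screen, a p53 response element drives beta-lactamase; cells received DMSO-borne compounds after 5 h culture and were incubated a further 16 h before FRET substrate development.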

[12] = target: 5-hydroxytryptamine receptor 2A (Homo sapiens) (UniProt P28223); experiment: 5-hydroxytryptamine receptor 2A (HTR2A) small molecule antagonists, cell-based qHTS assay (AID 1963586); further: nearly all actives have a fitted effect of over 45% in size
Summary of the method: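 Antagonist-mode intracellular calcium assay: DOI (4 nM) added after 5 min compound pre-incubation at room temperature to dye-loaded HTR2A-CHO cells. Fluorescence followed for 3 min, sampled every second.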

[13] = target: 5-hydroxytryptamine receptor 2A (Homo sapiens) (UniProt P28223); experiment: 5-hydroxytryptamine receptor 2A (HTR2A) small molecule agonists, cell-based qHTS assay (AID 1963587); further: nearly all actives have a fitted effect of over 30% in size
Summary of the method: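 Kinetic calcium-flux fluorescence (2 min, 1 sec intervals) after compound addition in agonist mode. HTR2A-CHO cells were cultured 18 h, then dye-loaded 1 h at 37 C.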

[14] = target: Muscarinic acetylcholine receptor M1 (Homo sapiens) (UniProt P11229); experiment: Cholinergic receptor muscarinic 1 (CHRM1) small molecule antagonists, cell-based qHTS assay (AID 1963588); further: nearly all actives have a fitted effect of over 40% in size
Summary of the method: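 CHRM1-CHO calcium-flux assay, antagonist mode. Cells were seeded 18 h, dye-loaded 1 h at 37 C and given compound for 5 min at RT, then acetylcholine was added at 50nM. FDSS fluorescence was read 3 min; 15 concentrations, three runs.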

[15] = target: Muscarinic acetylcholine receptor M1 (Homo sapiens) (UniProt P11229); experiment: Cholinergic receptor muscarinic 1 (CHRM1) small molecule agonists, cell-based qHTS assay (AID 1963589); further: nearly all actives have a fitted effect of over 35% in size
Summary of the method: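 Measures agonist-induced intracellular calcium rise. Stable human CHRM1 CHO line, 1 h dye load at 37 C, compounds from DMSO, kinetic fluorescence read.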

[16] = cAMP Responsive Elements (CRE) small molecule agonists, cell-based qHTS assay (AID 1963590)
Summary of the method: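 A CRE-responsive beta-lactamase reporter in HEK 293T cells was used. Treatment ran 3 h at 37 C; detection used LiveBLAzer B/G FRET substrate for 2 h at room temperature.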

[17] = cAMP Responsive Elements (CRE) small molecule antagonists, cell-based qHTS assay (AID 1963591; active means well fitted inhibition curve with a large enough effect in the signal ratio in the repeat runs, not every such curve was filed as active; the % refers to the signal ratio)
Summary of the method: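 HEK293T cells carrying a CRE-driven beta-lactamase reporter receive compound and NKH477 (0.25 uM final) for 3 h. Fluorescence from LiveBLAzer B/G FRET substrate is read after 2 h at room temperature.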

[18] = target: Beta-2 adrenergic receptor (Homo sapiens) (UniProt P07550); experiment: Adrenergic beta2 receptor (ADRB2) small molecule antagonists, cell-based qHTS assay (AID 1963592); further: series mostly up to about 92 µM; nearly all actives have a fitted effect of over 50% in size
Summary of the method: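 Cells (CHO, stable ADRB2 overexpression) incubated 18-20hr at 37C; compounds added from DMSO; agonist mix (1nM isoproterenol, 100uM IBMX, 25uM Ro-20-1724) added; 0.5hr RT; d2-cAMP and anti-cAMP-cryptate added; 1hr RT; 665/615 nm read.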

[19] = target: Beta-2 adrenergic receptor (Homo sapiens) (UniProt P07550); experiment: Adrenergic beta2 receptor (ADRB2) small molecule agonists, cell-based qHTS assay (AID 1963593);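 further: CHO cells stably overexpressing human ADRB2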
Summary of the method: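 CHO cells stably over-expressing ADRB2 were plated overnight at 37C, then dosed with compounds plus a stimulation mix containing 100uM IBMX and 25uM Ro-20-1724 for 0.5hr at room temperature. cAMP was measured by HTRF competition, 1hr.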

[20] = target: D(2) dopamine receptor (Homo sapiens) (UniProt P14416); experiment: Dopamine D2 receptor (DRD2) small molecule agonists, cell-based qHTS assay (AID 1963594); further: nearly all actives have a fitted effect of over 35% in size
Summary of the method: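 cAMP accumulation in DRD2-HEK293 cells measured by HTRF after 1 h detection; compounds added 10 min before NKH477 (200nM […]) forskolin-analogue stimulation, 30 min at room temperature, with Ro20-1724 present at 0.1 mM final.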

Chain of 5-hydroxytryptamine receptor 2A (Homo sapiens) (P28223 whole entry, looked up): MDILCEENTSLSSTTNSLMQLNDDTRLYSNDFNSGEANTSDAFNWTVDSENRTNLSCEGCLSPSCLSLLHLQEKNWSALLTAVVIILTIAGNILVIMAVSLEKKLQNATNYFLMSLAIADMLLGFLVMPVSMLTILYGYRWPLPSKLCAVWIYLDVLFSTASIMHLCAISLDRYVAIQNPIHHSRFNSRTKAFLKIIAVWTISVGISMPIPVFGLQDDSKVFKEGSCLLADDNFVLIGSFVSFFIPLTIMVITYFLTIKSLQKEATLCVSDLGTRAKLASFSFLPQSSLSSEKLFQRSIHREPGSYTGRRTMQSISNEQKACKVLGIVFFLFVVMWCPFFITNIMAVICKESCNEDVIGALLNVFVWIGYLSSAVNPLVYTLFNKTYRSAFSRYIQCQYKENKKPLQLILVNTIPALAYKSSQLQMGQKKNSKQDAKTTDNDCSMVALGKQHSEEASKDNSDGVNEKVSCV
Chain of D(2) dopamine receptor (Homo sapiens) (P14416 whole entry, looked up): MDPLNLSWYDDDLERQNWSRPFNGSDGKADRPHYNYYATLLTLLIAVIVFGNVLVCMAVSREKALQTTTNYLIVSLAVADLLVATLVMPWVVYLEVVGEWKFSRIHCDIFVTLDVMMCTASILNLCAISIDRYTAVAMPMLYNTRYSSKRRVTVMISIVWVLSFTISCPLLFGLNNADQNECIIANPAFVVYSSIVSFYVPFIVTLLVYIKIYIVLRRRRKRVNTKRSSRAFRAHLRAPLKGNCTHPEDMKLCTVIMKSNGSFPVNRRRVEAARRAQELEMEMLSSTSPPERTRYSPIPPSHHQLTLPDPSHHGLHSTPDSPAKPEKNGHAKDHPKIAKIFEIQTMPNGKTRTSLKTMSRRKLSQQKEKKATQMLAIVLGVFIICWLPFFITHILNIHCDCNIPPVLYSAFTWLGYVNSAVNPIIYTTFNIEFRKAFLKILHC
Chain of Muscarinic acetylcholine receptor M1 (Homo sapiens) (P11229 whole entry, looked up): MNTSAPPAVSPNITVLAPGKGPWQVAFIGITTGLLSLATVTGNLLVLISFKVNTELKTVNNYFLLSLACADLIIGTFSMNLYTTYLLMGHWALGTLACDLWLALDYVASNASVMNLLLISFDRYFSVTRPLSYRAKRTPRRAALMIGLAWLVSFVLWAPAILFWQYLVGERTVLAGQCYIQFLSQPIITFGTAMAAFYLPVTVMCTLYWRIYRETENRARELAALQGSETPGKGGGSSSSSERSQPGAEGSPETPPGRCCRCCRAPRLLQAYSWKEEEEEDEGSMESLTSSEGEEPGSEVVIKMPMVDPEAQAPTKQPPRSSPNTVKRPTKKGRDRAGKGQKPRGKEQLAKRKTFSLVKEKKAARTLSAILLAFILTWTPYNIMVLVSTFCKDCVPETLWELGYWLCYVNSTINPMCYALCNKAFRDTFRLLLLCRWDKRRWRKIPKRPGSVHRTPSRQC
Chain of Gonadotropin-releasing hormone receptor (Homo sapiens) (P30968 whole entry, looked up): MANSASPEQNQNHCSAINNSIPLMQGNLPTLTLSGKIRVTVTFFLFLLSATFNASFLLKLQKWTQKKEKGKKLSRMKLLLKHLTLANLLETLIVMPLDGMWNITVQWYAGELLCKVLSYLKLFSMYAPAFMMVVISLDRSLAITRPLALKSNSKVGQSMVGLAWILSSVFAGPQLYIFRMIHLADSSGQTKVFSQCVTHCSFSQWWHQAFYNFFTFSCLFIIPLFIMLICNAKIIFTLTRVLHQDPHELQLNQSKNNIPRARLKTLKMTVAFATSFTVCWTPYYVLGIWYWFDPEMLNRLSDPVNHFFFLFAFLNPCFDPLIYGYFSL
Chain of KiSS-1 receptor (Homo sapiens) (Q969F8 whole entry, looked up): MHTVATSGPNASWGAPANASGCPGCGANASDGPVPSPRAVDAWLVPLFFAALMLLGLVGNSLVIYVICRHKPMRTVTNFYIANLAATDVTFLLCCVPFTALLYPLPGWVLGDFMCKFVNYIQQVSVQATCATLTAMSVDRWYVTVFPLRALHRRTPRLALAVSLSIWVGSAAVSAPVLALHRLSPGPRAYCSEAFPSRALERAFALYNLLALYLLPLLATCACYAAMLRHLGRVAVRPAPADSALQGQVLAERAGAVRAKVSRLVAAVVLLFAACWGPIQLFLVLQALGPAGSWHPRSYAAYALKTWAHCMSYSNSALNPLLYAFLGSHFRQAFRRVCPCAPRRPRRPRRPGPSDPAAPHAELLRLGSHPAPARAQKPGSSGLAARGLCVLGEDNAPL
Chain of Beta-2 adrenergic receptor (Homo sapiens) (P07550 whole entry, looked up): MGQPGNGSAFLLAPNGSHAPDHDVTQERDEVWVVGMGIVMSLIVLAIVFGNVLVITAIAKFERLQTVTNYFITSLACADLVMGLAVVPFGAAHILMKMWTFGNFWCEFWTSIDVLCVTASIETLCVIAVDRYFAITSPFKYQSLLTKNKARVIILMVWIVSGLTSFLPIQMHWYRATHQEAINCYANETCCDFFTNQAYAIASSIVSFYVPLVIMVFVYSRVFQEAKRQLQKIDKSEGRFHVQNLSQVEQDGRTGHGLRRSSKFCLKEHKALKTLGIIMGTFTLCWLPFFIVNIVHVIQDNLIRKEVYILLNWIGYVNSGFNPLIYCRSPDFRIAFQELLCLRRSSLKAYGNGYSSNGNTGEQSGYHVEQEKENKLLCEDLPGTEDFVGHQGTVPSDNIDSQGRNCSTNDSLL

Structure (SMILES) | Potency [1] | Potency [2] | Potency [3] | Potency [4] | Potency [5] | Potency [6] | Potency [7] | Potency [8] | Potency [9] | Potency [10] | Potency [11] | Potency [12] | Potency [13] | Potency [14] | Potency [15] | Potency [16] | Potency [17] | Potency [18] | Potency [19] | Potency [20]
O=C(O)c1cc(=O)c2ccccc2o1 | inactive | inactive | inactive | inactive | inactive | inactive | inactive | inactive | inactive | inactive | inactive | inactive | inactive | inactive | inactive | inactive | inactive | inactive | inactive | inactive
O=C(O)C1CCC(C(=O)O)CC1 (stereo not given) | inactive | inactive | inactive | inactive | inactive | inactive | inactive | inactive | inactive | inactive | inactive | inactive | inactive | inactive | inactive | inactive | inactive | inactive | inactive | inactive
NNS(=O)(=O)c1ccc(Oc2ccc(S(=O)(=O)NN)cc2)cc1 | inactive | inactive | inactive | inactive | inactive | inactive | inactive | inactive | inactive | inactive | inactive | inactive | inactive | inactive | inactive | inactive | inactive | inactive | inactive | inactive
CC(=O)NCc1c(I)c(NC(C)=O)c(I)c(C(=O)O)c1I | inactive | inactive | inactive | inactive | inactive | inactive | inactive | inactive | inactive | inactive | inactive | inactive | inactive | inactive | inactive | inactive | inactive | inactive | inactive | inactive
N=C(N)c1ccc2cc(OC(=O)c3ccc(N=C(N)N)cc3)ccc2c1 | inactive | inactive | inactive | inactive | inactive | inactive | inactive | inactive | inactive | inactive | inactive | inactive | inactive | inactive | inactive | inactive | inactive | inactive | inactive | inactive
O=C(O)c1ccc([N+](=O)[O-])cc1 | inactive | inactive | inactive | inactive | inactive | inactive | inactive | inactive | inactive | inactive | inactive | inactive | inactive | inactive | inactive | inactive | inactive | inactive | inactive | inactive
CCC(C)NC(N)=O (stereo not given) | inactive | inactive | inactive | inactive | inactive | inactive | inactive | inactive | inactive | inactive | inactive | inactive | inactive | inactive | inactive | inactive | inactive | inactive | inactive | inactive
CCCC/C=C\CCCCCCCCCC=O | inactive | inactive | inactive | inactive | inactive | inactive | inactive | inactive | inactive | inactive | inactive | inactive | inactive | inactive | inactive | inactive | inactive | inactive | inactive | inactive
c1ccc2cc3c4ccccc4c4ccccc4c3cc2c1 | inactive | 24.4 µM (active) | inactive | inactive | inactive | inactive | inactive | inactive | inactive | inactive | inactive | inactive | inactive | inactive | inactive | inactive | inactive | inactive | inactive | inactive
COCCCOc1cc(C[C@@H](C[C@H](N)[C@@H](O)C[C@H](C(=O)NCC(C)(C)C(N)=O)C(C)C)C(C)C)ccc1OC | inactive | inactive | inactive | inactive | inactive | inactive | inactive | inactive | inactive | inactive | inactive | inactive | inactive | inactive | inactive | inactive | inactive | inactive | inactive | inactive
COc1cccc(OC)c1 | inactive | inactive | inactive | inactive | inactive | inactive | inactive | inactive | inactive | inactive | inactive | inactive | inactive | inactive | inactive | inactive | inactive | inactive | inactive | inactive
CCSC(=O)N(CC)CC | inactive | inactive | inactive | inactive | inactive | inactive | inactive | inactive | inactive | inactive | inactive | inactive | inactive | inactive | inactive | inactive | inactive | inactive | inactive | inactive
CC(C)(C)c1ccc(C=O)cc1 | inactive | inactive | inactive | inactive | inactive | inactive | inactive | inactive | inactive | inactive | inactive | inactive | inactive | inactive | inactive | inactive | inactive | inactive | inactive | inactive

— PubChem BioAssay (Tox21)
